Myeloid diff MLP: myeloid differentiation induction; hit rate 1% among 360,000; ER-HoxA9 myeloid progenitors, lysozyme-GFP differentiation, flow cytometry; AID 624256; calls only at 10 µM;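 active means normalized GFP-positive differentiation at or above the plate's own cutoff, the solvent-only control mean plus 3 SD; inconclusive means no clear call, values can overlap the other calls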;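 further: cells exposed to compound for four days before flow analysis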
Rpn11 inh: blocks the human proteasome subunit Rpn11; O00487; human 26S proteasome, Ub4-pepOG fluorescence polarization; 20S core pre-blocked with epoxomicin; inhibition, % at 20 µM; hit rate 0.59% among 360,000;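 active means inhibition at 20 µM, scaled to each plate's controls, above about 33%, limit read from the data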
HNF4A DNA FP: change in binding of human HNF4 alpha to DNA | P41235 | HNF4a-FITC DNA binding, fluorescence polarization, 1 h | activity change, % at 10 µM | hit rate 0.3% among 360,000 | AID 1224865; in the data active means activity change above about 30%, passing the limit was not always enough
Target sequence (P41235 whole entry, looked up): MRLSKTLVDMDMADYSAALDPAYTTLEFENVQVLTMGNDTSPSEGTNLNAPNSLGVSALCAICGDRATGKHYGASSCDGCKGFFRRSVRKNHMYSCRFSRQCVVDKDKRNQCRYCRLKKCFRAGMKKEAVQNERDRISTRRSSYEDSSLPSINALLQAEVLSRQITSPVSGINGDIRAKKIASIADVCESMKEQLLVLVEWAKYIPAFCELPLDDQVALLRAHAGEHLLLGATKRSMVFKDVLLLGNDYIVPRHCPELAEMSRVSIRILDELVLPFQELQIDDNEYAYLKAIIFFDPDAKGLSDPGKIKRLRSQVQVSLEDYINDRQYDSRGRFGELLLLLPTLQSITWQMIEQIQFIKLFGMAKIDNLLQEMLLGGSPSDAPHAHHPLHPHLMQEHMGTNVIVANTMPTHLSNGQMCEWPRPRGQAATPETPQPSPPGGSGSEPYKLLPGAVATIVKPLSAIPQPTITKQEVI
TPT1 inhibitor: C. albicans TPT1 enzyme inhibition | recombinant caTPT1, FP RNA substrate dephosphorylation | inhibition, % at 5 µM | hit rate 0.81% among 300,000;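 active means inhibition above the mean of all tested compounds plus 3 SD, set per screening campaign, cut at about 24% in these data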;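 further: plate controls were DMSO alone for no effect and ferristatin control at 100 nM for full effect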
Myeloid diff: compounds promoting myeloid differentiation | shares compounds with Myeloid diff MLP | ER-HoxA9 myeloid progenitors, GFP/Mac1 double-positive flow | calls only | hit rate 2% among 2,300;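 active means share of green or green-and-red cells above 9 and 9% in run 1 or 4 and 3% in run 2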
GFP autofluor: flagged as fluorescent in myeloid differentiation counter-screen | shares compounds with Myeloid diff MLP | ER-HoxA9 myeloid progenitors, no estrogen, GFP autofluorescence flow cytometry; vehicle wells 0%, positive control 100% | fluorescence response, % (test concentration not listed) | hit rate 7.4% among 2,300 | AID 651707;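 active means over 5% cells positive for green fluorescent reporter, or over 2% positive for both it and APC stain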;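 further: range taken on the double positive population between DMSO and positive control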
* hit, by the source's call; i = inactive; u = inconclusive; x = no result given; + = active, no number. Compounds with a hit are over-represented: about 2.1% of the library has one in this group of screens.

SMILES	Myeloid diff MLP	Rpn11 inh	HNF4A DNA FP	TPT1 inhibitor	Myeloid diff	GFP autofluor
O=C(Nc1ccc(N2CCOCC2)cc1)c1ccc([N+](=O)[O-])o1	+	8	-1	0	i	0
CCc1ccc(N2C(=O)CN(Cc3ccc(OC)c(OC)c3)C2=S)cc1	+	6	3	-2	i	2
CC1(C)Cc2c(cnn2-c2ccccc2)C(NC(=O)C2(C(N)=O)CC2)C1 (stereo not given)	+	-7	5	-2	i	0
CN(C1CCCCC1)S(=O)(=O)c1cccc2nsnc12	i	-9	-3	-4	x	x
Clc1cccc(Nc2nc(N3CCOCC3)nc(N3CCOCC3)n2)c1	i	-4	3	0	i	0
CC(C)CC(=O)NC(=S)Nc1ccc(CN2CCOCC2)cc1	i	-3	0	0	x	x
CCN(C(=O)C(C)N1C(=O)/C(=C/c2ccco2)SC1=S)C1CCS(=O)(=O)C1 (stereo not given)	u	10	-2	10	x	x
CCOC(=O)CC(=O)CSc1nc(C)cc(-c2cccnc2)c1C#N	i	-3	4	-1	i	0
CCn1c2ccccc2c2cc(NC(=O)CSc3nccc(=O)[nH]3)ccc21	i	12	5	5	x	x
CCOC(=O)c1c(N)sc2c1CCC(C)C2 (stereo not given)	+	5	4	0	i	1
C=CCN(c1ccccc1OC)S(=O)(=O)c1cccc(C(=O)Nc2nnc(C3CC3)s2)c1	i	1	6	x	x	x
Cc1nc(C)c(-c2ccc(SCC(=O)Nc3cccc(Cl)c3C)nn2)s1	i	6	8	-4	x	x
Cc1ccc(S(=O)(=O)NC(C(=O)Oc2ccc3c(C(F)(F)F)cc(=O)oc3c2)c2ccccc2)cc1 (stereo not given)	i	-3	-2	-11	x	x
S=C(NCCCN1CCOCC1)NC1CC1	i	0	5	4	x	x
Nc1cc(=O)[nH]c(=O)n1Cc1ccccc1	i	-9	1	0	x	x
N#C/C(=C\c1ccc(/C=C(/C#N)c2nn(CCO)c(N)c2C#N)cc1)c1nn(CCO)c(N)c1C#N	i	7	3	-1	i	1
N#Cc1ccccc1NC(=O)COC(=O)/C=C/c1cn(-c2ccccc2)nc1-c1ccc(Cl)cc1	i	-3	2	x	x	x
Cc1ccc(C(C(=O)NC2CCCCC2)N(Cc2cccnc2)C(=O)C2COc3ccccc3O2)o1 (stereo not given)	+	-11	-1	2	i	1
CCCC(=O)Nc1nc2ccc(NC(=O)c3ccc(Br)o3)cc2s1	+	4	2	-4	i	0
CCOc1ccc(NC(=S)N2c3ccccc3CC2C)cc1 (stereo not given)	i	-3	-3	0	i	0
C#CC[N+](CC)(CC)CC#Cc1cccc(Cl)c1	+	-6	-1	4	i	1
CC1CCCCC1NC(=O)C(=O)NCC1CCCO1 (stereo not given)	i	-7	-1	-4	i	0
CC1(C)N=C(N)NC(Nc2ccc(Br)cc2)=N1	+	-2	5	-5	i	1
CC(C)(C)NC(=O)CSCc1ccc(Br)cc1	i	0	-1	6	x	x
Cc1cc2c(n1-c1ccc(Br)cc1)CC(C)(C)CC2=O	i	-2	0	5	i	0
SMILES	Myeloid diff MLP	Rpn11 inh	HNF4A DNA FP	TPT1 inhibitor	Myeloid diff	GFP autofluor
O=C(NC1CCCC1)c1cnc2n(c1=O)CCS2	i	-2	2	1	i	0
COc1ccc(NC(=O)CCN2CC(C)OC(C)C2)c(OC)c1 (stereo not given)	+	2	0	-3	i	0
CN(CC(=O)Nc1cccc(F)c1)C(=O)CNS(=O)(=O)c1ccc(N(C)C)c([N+](=O)[O-])c1	i	2	0	-3	x	x
CCN1C(=O)c2ccc(C(=O)O)cc2C1=O	i	-4	0	-8	x	x
CCc1ccc(NC(=O)c2cc(S(=O)(=O)N3CCc4ccccc43)cn2C)cc1	i	-2	4	2	x	x
O=[N+]([O-])c1cccnc1Nc1ccc(Cl)cc1	i	4	-1	x	x	x
COc1ccccc1NC(=O)Nc1c(C)n(C)n(-c2ccccc2)c1=O	i	-1	3	-2	i	0
C[C@@H]1CN(S(=O)C(C)(C)C)[C@@H](CCO)/C1=C\c1ccccc1 (stereo not given in full)	i	-3	1	x	x	x
O=C(c1ccccc1)c1ccc(C(=O)N2CCN(c3ccccc3Cl)CC2)cc1	i	-6	1	x	i	0
CCC(=O)N1CCc2cc(S(=O)(=O)NCCc3ccc(S(N)(=O)=O)cc3)ccc21	i	-9	1	-5	x	x
Cc1nc(C)c(/C(O)=C/c2nc3ccccc3oc2=O)s1	+	2	4	2	i	0
CCOc1cc(/C=C/c2cccc[n+]2C)ccc1O	i	8	4	-1	x	x
COc1ccccc1CNC(=O)c1cccc(S(=O)(=O)N(C)c2ccccc2)c1	i	2	-2	x	x	x
COc1ccc(Cn2c(=O)oc3ccc(C)cc32)cc1OC	+	1	0	5	i	0
COc1ccc(-c2ccc(C(=O)NCc3ccc(N4CCN(C)CC4)cc3)c3occc23)c(C)c1	+	4	-3	x	i	0
Cn1c(=O)oc2cc(S(=O)(=O)N3CCCC(C(=O)NCc4cccs4)C3)ccc21 (stereo not given)	i	5	3	3	i	0
CCCCc1nn(-c2cc(Cl)ccc2OC)c2c1C(=O)CC(C)(C)C2	i	13	0	1	i	1
Nn1cnc2c(ncn2C2OC(CO)C(O)C2O)c1=O (stereo not given)	i	2	-6	x	x	x
CCOc1ccccc1CSc1nc2ccccc2[nH]1	i	9	4	1	i	0
Cc1ccc(CSc2nnc(NC(=O)C3=COCCO3)s2)cc1	i	-1	-3	x	x	x
COC(=O)C(C)N1C(=O)S/C(=C/c2cc(C)n(-c3ccccn3)c2C)C1=O (stereo not given)	i	4	-1	-3	x	x
COc1ccc(OCc2cc(C(=O)N3CCOCC3)no2)c(Cl)c1	i	1	-1	-1	x	x
CCCCn1c(-c2ccoc2C)n[nH]c1=S	+	-2	-2	-1	i	0
Cn1c(NCC2CCCCC2)nc2cc(-c3ccsc3)sc2c1=O	i	-6	-2	x	x	x
Cc1nc(SCc2ccc(F)cc2)n[nH]1	i	-3	2	-1	x	x
COc1ccc(CNC(=O)c2ccc(S(=O)(=O)NCc3ccco3)cc2)cc1	i	1	2	x	x	x
Cc1ccccc1NS(=O)(=O)c1ccc(OCC(=O)N2CCCCC2)cc1	+	-1	-1	-4	i	0

Source: PubChem BioAssay (several laboratories)
